This is a sample that favours compounds with a hit; in the whole collection about 4.2% have one here.
SMARCA2 act: activators of SMARCA2 function; 1% of 370,000 active; MG213 cells, MMTV-luciferase reporter, dexamethasone, overnight; activation, % at 9.1 µM; in the data active = activation above about 7.8%;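 note: 0% = vehicle wells and 100% = reference activator wells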
hcDAF12 agonist: activates DAF-12 receptor from parasite H. contortus; 1.4% of 370,000 active; activation, % at 6.8 µM; AID 652067; HEK293 hcDAF-12 lit1-tk-luc reporter, luminescence; 0% DMSO, 100% Δ7-dafachronic acid;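 active = activation above the mean of all tested compounds plus 3 SD, cut at about 5.5% in these data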;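 note: 100% = response to 3 µM Δ7-dafachronic acid high control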
hgDAF-12 ag: agonists of H. glycines DAF-12 nuclear receptor | HEK293 GAL4-hgDAF12 UAS-luciferase reporter, agonist luminescence; normalized to butyrate control | activation, % at 6.8 µM | 1.8% of 370,000 active;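 active = activation above a cutoff set at the mean of all screened compounds plus 3 SD, cut at about 10% in these data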;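 note: 0% = DMSO wells and 100% = sodium butyrate wells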
ssDAF-12 act: S. stercoralis DAF-12 activation, primary screen | HEK293 ssDAF-12/GRIP1 lit1-tk-luc reporter, luminescence; % of 3 µM dafachronic acid response | activation, % at 6.8 µM | 1% of 370,000 active | AID 652126;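 active = activation above the mean over all tested compounds plus 3 SD, cut at about 0.9% in these data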;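 note: 0% = DMSO-only wells and 100% = 3 µM delta7-dafachronic acid wells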
DAX1 StAR inh: blocks DAX1 repression of SF-1 activated StAR promoter | HEK293T StAR-luciferase reporter, SF-1/DAX-1 repression relief | inhibition, % at 6.8 µM | 1.1% of 370,000 active | AID 652010;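 active = inhibition above the mean over all tested compounds plus 3 SD, cut at about 3.6% in these data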;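 note: 0% = DAX-1 cells with DMSO and 100% = cells lacking DAX-1 with DMSO; higher inhibition means more luminescence from relief of DAX-1 repression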
* = called active by the depositor; x = no result given.

SMILES | SMARCA2 act | hcDAF12 agonist | hgDAF-12 ag | ssDAF-12 act | DAX1 StAR inh
O=C(N/N=C/c1ccoc1)c1ccccc1O | 0.8 | 5.1 | 9.6 | 0.2 | 3.7*
CCCCCCCCNC(=O)C1CSCCS(=O)(=O)N1Cc1ccc(F)cc1 (stereo unspecified) | -3.7 | 0.6 | -1.2 | -1.2 | -0.2
Cc1ccc2nc(N(CCN(C)C)C(=O)/C=C/c3cccs3)sc2c1 | 1.3 | 0.1 | 1.1 | -0.8 | 0.2
OC1CCC(Nc2ccn3nc(-c4cccc(Cl)c4)cc3n2)CC1 (stereo unspecified) | 1.4 | 0.3 | 3.3 | -0.6 | 2.2
C#CCn1c2ccccc2c(=O)n1C(C)CBr (stereo unspecified) | -0.6 | 0.9 | 3.6 | 1.1* | 1.8
COC(=O)c1ccccc1NC(=O)C1CC(=O)N(c2ccccc2)C1 (stereo unspecified) | 2.6 | -1.7 | -2.6 | -1.7 | -1.1
O=C(COc1ccccc1)Nc1nc2ccccc2[nH]1 | 7.8* | 0.0 | 8.6 | -0.3 | 0.9
Fc1ccccc1-c1n[nH]c(=S)n1N=Cc1ccc(-c2ccccc2)cc1 | 0.4 | -0.4 | -1.9 | -0.2 | 1.6
Cc1ccc(Cc2c(-c3cccc(Br)c3)nc3ccc(C)cn23)cc1 | 5.6 | 3.7 | 11.8* | 0.8 | 2.6
COc1ccc(S[C@]2(C(=O)N3CCCC3)CC(=O)N(C(=O)C3CC3)[C@@H]2c2ccc(OC)cc2)cc1 | -1.0 | -1.0 | 1.4 | -0.8 | -1.8
Cc1nc2ccc(NC(=O)Cc3ccsc3)cc2s1 | 3.1 | 5.8* | 5.9 | 1.3* | 1.7
Cn1c2ccccc2c2cc(C(=O)NNC(=O)CCl)sc21 | -1.3 | 6.2* | -2.2 | -0.9 | -2.5
COC(=O)[C@]12C=CCN1[C@@H](c1ccc(Cl)cc1)c1c(c3ccccc3n1S(=O)(=O)c1ccc(C)cc1)C2 | -5.0 | 0.5 | 5.0 | -0.2 | -0.2
C/C(=N\NC(=O)c1cc2ccccc2cc1O)c1ccc(C)o1 | 1.3 | 0.2 | -0.9 | -1.2 | 0.9
Cn1ncc2c(NCCO)nc(Cl)nc21 | 1.8 | -1.9 | -1.7 | 1.5* | 0.3
O=C(Nc1cccnc1Cl)c1ccc(Cl)cc1 | 3.3 | 1.3 | 12.4* | -0.4 | 0.7
COc1ccc(N2C(=O)[C@@H]3[C@H](C2=O)[C@H]2c4ccccc4C=CN2[C@@H]3C(=O)Nc2ccccc2)cc1 | -2.3 | 6.1* | 1.8 | 0.8 | 0.3
CCOC(=O)c1c(NC(=O)C2C3CCC(O3)C2C(=O)O)sc(C)c1-c1ccc(C)cc1 (stereo unspecified) | 0.3 | -0.4 | 0.4 | -0.7 | 0.8
CCOC(=O)C1=C(Nc2ccc(Br)cc2)C(=O)N(CC)C1 | -6.9 | -2.4 | -4.1 | -1.4 | -0.1
O=C(NCc1ccc(C(=O)N2CCOCC2)cc1)c1cccc(Br)c1 | -3.0 | -1.0 | -0.7 | -0.7 | 0.0
C[C@@H]1CN([C@@H](C)CO)C(=O)CCCn2nncc2CO[C@H]1CN(C)CC1CC1 | -2.9 | -0.5 | -0.5 | -0.5 | -0.1
Clc1cccc(CSc2ncnc3sc4c(c23)CCCC4)c1 | -2.5 | -0.1 | 0.6 | -0.9 | -1.3
Cn1c2ccc(CC(=O)O)cc2c2cc(CC(=O)O)ccc21 | 1.3 | 1.0 | 0.5 | 0.8 | 0.4
O[C@H](COc1ccccc1)CN1CCC(C(O)(c2ccccc2)c2ccccc2)CC1 | -3.7 | -1.5 | 2.5 | -1.0 | 1.4
COc1ccc(-c2nnc(-c3ccc(OCC(C)C)cc3)o2)cc1 | -1.5 | -1.1 | 3.1 | -1.2 | 0.1
SMILES | SMARCA2 act | hcDAF12 agonist | hgDAF-12 ag | ssDAF-12 act | DAX1 StAR inh
CSc1nc2ccc(NC(=O)CS(=O)(=O)c3ccccc3)cc2s1 | 3.3 | 0.7 | 10.5* | 0.2 | 1.8
C/C(=N\NC(=O)c1c(Cl)cnn1C)c1cccnc1 | 4.5 | 1.5 | 5.6 | -1.4 | 4.3*
CCn1c(=N)n(CC(=O)c2ccc(OC)cc2)c2ccccc21 | 0.9 | 1.5 | -0.4 | -0.7 | 1.0
CN(C)c1ccc(CNn2cnnc2SCC(=O)NC(C)(C)C)cc1 | -2.9 | -1.5 | -3.1 | -1.4 | -0.1
C/C(=N\NS(=O)(=O)c1ccc([N+](=O)[O-])cc1)c1ccc(NC(=O)c2ccco2)cc1 | 0.1 | 0.2 | 12.4* | -1.3 | 4.3*
Cc1cc2nc(-c3ccc(F)cc3)c(CC3CCCCC3)n2c(C)c1Br | 0.5 | 5.4 | 3.5 | 1.0* | -0.4
O=C(C1=C(O)C(=O)N(CC2CCCO2)C1c1ccccc1[N+](=O)[O-])c1ccco1 (stereo unspecified) | 0.0 | 5.3 | 1.0 | 1.2* | 0.0
O=[N+]([O-])c1cnc2ccccc2c1Sc1ccccc1 | x | 2.7 | 0.6 | -0.8 | x
COc1ccccc1/C=C1/C(=O)N(c2ccccc2)N=C1C | -0.7 | 0.6 | 1.3 | -0.8 | 0.0
O=C(/C=C/c1ccccc1)Nc1cccnc1Cl | 7.2 | 2.0 | 9.7 | 1.8* | 1.8
O=C(CSc1cccs1)Nc1cccc2ccccc12 | 2.4 | 4.6 | 10.7* | -0.1 | 1.6
CCN(CC)c1ccc(/C=N/NC(=O)c2c[nH]c3ccccc23)cc1 | 2.1 | 5.9* | 5.3 | -1.1 | -0.8
CCCOc1ccc(C(=O)Nc2ccccc2[N+](=O)[O-])cc1 | 1.9 | 3.9 | 13.1* | -0.4 | 0.5
COc1cc2c(c(OC)c1OC)-c1ccc(N(C)CC(OC)OC)c(=O)cc1[C@@H](NC(C)=O)CC2 | 1.0 | 1.1 | -3.3 | -0.2 | 0.4
C=CCNc1cccc2c1S(=O)(=O)N[C@@H](C)CO2 | 3.7 | 0.1 | -1.0 | -0.4 | -0.2
CN(C)c1cccc2c(S(=O)(=O)NCC3CCN(C(=O)C(=O)c4cc5ccccc5o4)CC3)cccc12 | -6.8 | -2.2 | -1.2 | -1.2 | -1.6
CCOc1ccc(/C=C2\SC(=S)N(N3C(=O)C4CC4C3=O)C2=O)cc1 (stereo unspecified) | 1.1 | 5.7* | 2.0 | -1.6 | 0.6
O=C(O)c1cc(=O)[nH]c2c(Cl)cccc12 | 7.6 | 5.8* | 2.2 | 0.6 | 0.3
O=C(c1ccco1)N(Cc1ccc(Cl)cc1)Cc1ccco1 | 4.1 | 5.7* | 2.7 | -0.2 | -2.0
COC(=O)C(=Cc1ccc(-c2ccsc2C(=O)OC)o1)C(=O)OC | 7.9* | -0.4 | -1.4 | -1.1 | -0.3
CC(=O)c1c(C)[nH]c(C(=O)CN2C(=O)NC3(CCCCC3C)C2=O)c1C (stereo unspecified) | -0.8 | -0.5 | 1.0 | -1.1 | 1.9
COc1cc2c(cc1NC(=O)C(C)N1CCN(S(=O)(=O)c3ccccc3[N+](=O)[O-])CC1)oc1ccccc12 (stereo unspecified) | 5.5 | 6.0* | 4.4 | 0.6 | 0.8
CCc1cc(-c2cnnn2Cc2ccccc2)ccc1-c1cn(CC(C)C)nn1 | -6.3 | -1.6 | -4.2 | -1.6 | -1.5
COc1ccc(OC)c(C=Nc2ccccc2-c2nc3ccccc3[nH]2)c1 | 5.0 | 2.7 | 12.3* | 0.1 | 1.8
O=C(O)CC/C(=N\NC(=O)c1ccccc1)c1cccs1 | 1.3 | -0.3 | 10.7* | -0.8 | 1.4
N=c1c2c(-c3ccccc3)c(-c3ccccc3)n(CCc3ccccc3)c2ncn1C1CCC(O)CC1 (stereo unspecified) | 1.9 | -0.4 | -5.4 | -1.2 | -2.1

Bioassay records deposited in PubChem BioAssay by The Scripps Research Institute Molecular Screening Center.
